The campaign covered roughly 410,000 compounds. About 18,000 (4.4%) were called active. Another 7% or so got no clear call; they are omitted. Only a selection was taken, and actives are over-represented in it overall. Unmarked numbers belong to inactive results. Rule as the data show it: active = activity change below about -60%; inconclusive = no clear call, values can overlap the other calls; inactive = above about -39%.
% is scaled to controls: 0 for no effect and ±100 for the full control effect.

The nature of the assay: qHTS Assay for inhibitors of the human cytomegalovirus (HCMV). As to conditions: HFF cells, HCMV-luciferase reporter, 72 h; at 57.5 µM; stronger effect = lower value. Summed up:
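After 16 h attachment at 37C, HFF cells received test compound and HCMV-luciferase (1 PFU/cell); reporter luminescence read 72 h later, data normalized against buffer-only and known inhibitor Salinomycin.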
In the case of `COc1ccc(C2NC(=O)N(C)C3=C2C(=O)N(c2ccc(C(=O)O)cc2)C3)cc1` (stereo not given), the activity change, negative = inhibition is 15.3%.
As to `CC(C)(C)c1ccccc1NC(=O)CN1C(=O)NC2(CCCC2)C1=O`, the activity change, negative = inhibition is 19.2%.
The figure for `COc1ccc(CNC(=O)CSCc2nc(-c3ccccc3F)oc2C)cc1` is -16%; for `COc1ccc(Nc2ncnc3ccc(Br)cc23)c(OC)c1` it is -98.7% (active); for `COc1ccccc1CNC(=O)COC(=O)c1sc(C)nc1C` it is -2.84%.
For the compound `Fc1cccc(-c2nc3c(N4CCOCC4)nccc3[nH]2)c1`, the activity change, negative = inhibition is 6.37%.
The figure for `C=C(C)CSc1nc(N)c2c3c(sc2n1)CCC3` is 31.9%; for `O=[N+]([O-])c1cnc2ccc3ccccc3c2c1` it is -96.3% (active).
Consider `Cc1ccccc1OCc1ccc(-c2nc(C#N)c(N3CCCCC3)o2)o1`, for which the activity change, negative = inhibition was -23.6%.
The figure for `Cc1ccc(NC(=O)Cn2c(=O)n(-c3ccccc3)c(=O)c3c4c(sc32)CCCC4)cc1` is 2.61%; for `O=C(Nc1ccccc1Cl)/C(Cl)=C(\Cl)S(=O)c1ccccc1` (stereo not given) it is -100% (active); for `COc1ccc2c3c([nH]c2c1)[C@@H](CO)N(C(=O)C1CC1)CC31CCN(Cc2nccs2)CC1` it is -2.14%.
In the case of `O=C(Nc1ccc(Br)cn1)C1CCN(S(=O)(=O)c2cccs2)CC1`, the activity change, negative = inhibition is -89.3% (active).
Regarding `CC(C)c1nnc(NC(=O)C2CCCN2S(=O)(=O)c2ccc(Cl)cc2)s1` (stereo not given), the activity change, negative = inhibition is 2.67%.
Regarding `O=C(NC1=CC(=O)c2ccccc2C1=O)c1ccccc1`, the activity change, negative = inhibition is -66.1% (active).
For the compound `COc1ccc(Cl)cc1NC(=O)C(C)Sc1nc2c(c(=O)[nH]1)CCCC2` (stereo not given), the activity change, negative = inhibition is 12.7%.
Take `CC(=O)Nc1ccc(NC(=O)CSc2nnc3c4cc(Br)ccc4n(C)c3n2)cc1`: the activity change, negative = inhibition was 38.8%.
The value for `Cc1nc2nc(SCC(=O)N(Cc3ccccc3)C(C)C)nn2c(C)c1Cc1ccccc1Cl` was -0.509%; that for `Cc1cc(C)c(S(=O)(=O)NN=C2c3ccccc3[C@H]3Cc4csc[n+]4[C@@H]23)c(C)c1` was -27.2%.
Consider `CCCc1c(-c2ccccc2F)ncn1Cc1ccccc1OC`, for which the activity change, negative = inhibition was -31.6%.
On to `Cc1cccc2cc(CN(Cc3cccs3)C(=S)NCc3ccco3)c(=O)[nH]c12`, for which the activity change, negative = inhibition is -16.3%.
The figure for `CC=C(C)C(=O)OC1CCN2CC=C(COC(=O)C(O)(C(C)OC)C(C)(C)O)C12` (stereo not given) is -28.3%; for `CCCN1CCc2nc(N3CCN(C)CC3)ncc2C1` it is 0.276%.
For `Cc1ccc2oc(=O)c3cnn(CC(=O)NCc4ccccc4Cl)c3c2c1`, the activity change, negative = inhibition was -4.14%.
The figure for `CCCCNC(=O)C(C)N(CCN(C)C)C(=O)CCCN1C(=O)NC(c2ccc(Cl)cc2)C(C(=O)OCc2ccccc2)=C1C` (stereo not given) is -68% (active).
For `CNC[C@H]1OCc2cnnn2CCCC(=O)N([C@H](C)CO)C[C@@H]1C`, the activity change, negative = inhibition is -9.25%.
Regarding `CCN(CC)S(=O)(=O)c1ccc2c(c1)N(CC(=O)NCc1ccccc1)C(=O)CS2`, the activity change, negative = inhibition was -9.16%.
On to `CCCOc1ccc(C2c3c(-c4ccccc4O)n[nH]c3C(=O)N2Cc2cccnc2)cc1` (stereo not given), for which the activity change, negative = inhibition is 8.52%.
The value for `COc1cc(C(=O)Nc2ccc(OCc3cc(=O)n4cc(C)sc4n3)cc2)cc(OC)c1OC` was 13.1%.
For `CCc1n[nH]c(=S)n1/N=C/c1c[nH]c2ccc(Br)cc12`, the activity change, negative = inhibition was -6.5%.
The value for `Cc1ccccc1CNC(=O)CCc1cn(Cc2ccccc2C)c2ccccc12` was -37.2%; that for `Cc1cccc(OCCSc2nc3ccccc3n2CC(=O)N2CCCCC2)c1C` was 0.117%.
The figure for `O=C(CN1CCN(S(=O)(=O)/C=C/c2ccccc2)CC1)NC(=O)NCc1ccco1` is 61.6%; for `C[C@@H]1C[C@@H]2O[C@H]2/C=C\C=C\C(=O)Cc2c(Cl)c(O)cc(O)c2C(=O)O1` it is -76.2% (active).
With `Cc1cc(-c2n[nH]c(=S)n2/N=C/C(Br)=C/c2ccccc2)n[nH]1`, the activity change, negative = inhibition is -95% (active).
The value for `COc1cc(NC(=O)Cn2nc(-c3ccc(C)c(C)c3)ccc2=O)cc(OC)c1` was 10.3%; that for `CC(C)OC(=O)CN1CCN(c2ccc(Cl)cc2)CC1` was -25.8%; that for `Cc1ccc(C)c(N2CCN(C(=O)CCCCCn3c(=S)[nH]c4ccc(N5CCOCC5)cc4c3=O)CC2)c1` was -88.3% (active).
The figure for `CC(=O)Nc1ccc(CC#N)cc1` is 26.2%.
The value for `CCC(=O)NC(NCC1CCCO1)C(Cl)(Cl)Cl` (stereo not given) was -10.5%; that for `CCc1ccc(C2C(C(=O)Nc3ccccc3)=C(C)Nc3c(C(=O)Nc4ccc(C)cc4)cnn32)cc1` (stereo not given) was -39.9%.
As to `COc1cccc(NC(=O)Cn2c(=O)cc(C)c3c(C)nn(-c4cccc(F)c4)c32)c1`, the activity change, negative = inhibition is 2.05%.
Turning to `Cn1c(Cc2cccc3ccccc23)nnc1SCC(=O)N1CCN(c2cccc(Cl)c2)CC1`, the activity change, negative = inhibition was -71.4% (active).
Regarding `Cc1oc2c(c1C(=O)N1CCOCC1)C(=O)c1ccccc1C2=O`, the activity change, negative = inhibition was -101% (active).
`O=C(CC1C(=O)N(c2ccccc2)C(=O)N1CCc1cccs1)Nc1ccc(F)cc1` (stereo not given): the activity change, negative = inhibition is -11.5%.
The value for `CC1Oc2ccccc2N(Cc2cccnc2)C1=O` (stereo not given) was 49.3%.
Take `CCOC(=O)[C@]12CCC=C1N(Cc1cccc3ccccc13)C(=O)[C@H](CC(=O)NCc1cccc(C(F)(F)F)c1)C2`: the activity change, negative = inhibition was 19.4%.
The figure for `Cc1cc(C)c(C#N)c(Nc2cccc(Br)c2)n1` is 34%.
The value for `CCN1CCN(C(c2ccc(C)cc2)c2c(O)cc(C)n(Cc3ccco3)c2=O)CC1` (stereo not given) was 25%.
The value for `O=C1c2ccccc2C(=O)N1CCOc1ccc(F)cc1` was -3.7%; that for `O=C(CN1CCCCCC1)Nc1ccc(Br)cc1Br` was 32.3%.
`CCOC(=O)c1c(CN(C)C)n(-c2ccccc2)c2cc(Br)c(O)cc12`: the activity change, negative = inhibition was -35%.
On to `Cc1ccc(-n2c(SCC(=O)Nc3ncc(Cl)cc3Cl)nc3ccccc32)cc1`, for which the activity change, negative = inhibition is -98.7% (active).
The value for `Cc1nc(N2CCOCC2)sc1C(=O)NN` was 0%.
The value for `Cc1cc(C)nc(-n2ncc3c2CC(c2ccc(C(C)C)cc2)CC3=O)n1` (stereo not given) was -22.8%.
The figure for `O=C(NCC12CC3CC(CC(C3)C1)C2)c1cc2nc(-c3ccccc3)cc(C(F)(F)F)n2n1` is -2.2%; for `Cc1ccc(C)c(N2CCN(c3ccc4cc(S(=O)(=O)N5CCC(C)CC5)ccc4n3)CC2)c1` it is 19%; for `Cc1ccccc1-c1n[nH]c(=S)n1/N=C/c1ccc(-c2ccccc2Br)o1` it is -88.9% (active).
For `COc1ccc(CN2CCOC2=O)cc1OC`, the activity change, negative = inhibition is -13.1%.
`Cc1nonc1C1CCCN1C(=O)c1cc(COc2cccc(C(F)(F)F)c2)on1` (stereo not given): the activity change, negative = inhibition is 10.6%.
For the compound `Fc1ccccc1Oc1ncnc2c1oc1ccccc12`, the activity change, negative = inhibition is -3.15%.
Take `Cc1ccc(Nc2c(-c3ccc(Cl)cc3)nc3sccn23)c(C)c1`: the activity change, negative = inhibition was -23.6%.
The value for `OCCC1CN(Cc2ccc3nsnc3c2)CCN1C1CCCCC1` (stereo not given) was 11.1%; that for `CC(C)(C)c1ccc(OC(=O)N2CCCCC2)cc1` was 29.6%.
The figure for `Cc1ccc(S(=O)(=O)N2CCN(Cc3cccc(C)c3O)CC2)cc1` is -3.34%.
The value for `Cc1ccc(NC(=O)CN2CCCCC2)c2c1CC(C)(C)O2` was -63% (active); that for `Cc1cccc(C2CC(=O)Oc3c2c(=O)n(C)c2ccccc32)c1` (stereo not given) was 18.7%.
Turning to `Cc1ccc(CC(=O)Nc2cccc(C#N)c2)cc1`, the activity change, negative = inhibition is 6.08%.
For `COC(=O)c1c(NC(=O)c2ccc(Cl)c(Cl)c2)sc2c1CCCC2`, the activity change, negative = inhibition was 15%.
The value for `Cc1ccc(-n2c(=O)c3cccnc3n2CC(=O)NCc2ccc(F)cc2)cc1C` was -0.36%; that for `Cc1ccc(OCCCCN2CCCCC2)c(Br)c1` was -23.7%.
Take `Cc1ccc(-n2ncc3c(N4CCC(C(N)=O)CC4)ncnc32)cc1`: the activity change, negative = inhibition is 80.5%.
Consider `COC(=O)c1ccc(S(=O)(=O)c2ccc(C(=O)OC)s2)s1`, for which the activity change, negative = inhibition was 23.7%.
The value for `O=C(CSc1ncc(CO)n1Cc1ccc(Cl)cc1)NCc1ccc(F)cc1` was 0.963%.
With `O=C(CNCc1ccc(Cl)cc1)Nc1cccc(C(=O)O)c1`, the activity change, negative = inhibition was -4.42%.
Turning to `CC(C)OCCCNc1ncnc2c1[nH]c1ccc(F)cc12`, the activity change, negative = inhibition is -79% (active).
The value for `CCN1C(=O)c2ccccc2Sc2ccc(NC(=O)Cc3ccc(OC)cc3)cc21` was 11.2%; that for `CC1CCCN(c2csc3ccc(F)cc3c2=O)C1` (stereo not given) was 20.9%; that for `Cc1ccc(S(=O)(=O)N(C)C)cc1NC(=O)COC(=O)c1c(C)noc1C` was -108% (active).
Turning to `COc1ccc(CCn2c(O)c(C=NC3CC3)c(=O)[nH]c2=O)cc1OC`, the activity change, negative = inhibition was -4.78%.
The value for `CCCCCn1c(=O)[nH]c2cc(C(=O)NCCN(C)CCCC)ccc2c1=O` was -33.3%; that for `O=C1c2cccc3cccc(c23)N1CN1CCN(c2ccccn2)CC1` was 16%; that for `CCCCNC(=O)c1onc(CSc2cccc(OC)c2)c1C(=O)O` was 31.1%.
The value for `O=c1c2ccccc2ncn1CCc1ccncc1` was 16.6%; that for `CCn1cc2nc(SCc3cccc(F)c3)n(CCc3ccccc3)c(=O)c2n1` was -35.3%.
